# Assay outcomes (PubChem)
# CYP2C19 activ: activators of human cytochrome P450 2C19; activation factor at 5 µM; AID 1025; recombinant CYP2C19, luciferin-H EGE luminescence; active compounds read high; 0 = fully inhibited enzyme, 1 = untreated enzyme; 96,000 tested, under 10 active;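 active = activation factor of at least 2 at 5 µM in the primary screen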;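 note: 0 = wells with 2.5 mM tranylcypromine and 1 = vehicle-only wells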
# EphB4 ephrin blk: blocks human EphB4 binding to ephrin-B2; P54760; EphB4 LBD / TNYL-RAW-Alexa532 peptide, fluorescence polarization; inhibition, % at 7 µM; 0.15% of 97,000 active; AID 720;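 active = inhibition above the screen-wide mean inhibition plus 3 SD, cut at about 15% in these data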;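 note: 0% = DMSO wells and 100% = excess unlabeled TNYL-RAW peptide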
# CYP2C9 act: activators of human CYP2C9; activation factor at 5 µM; recombinant CYP2C9, luciferin-H conversion, luminescence; active compounds read high; factor 1 = untreated enzyme, 0 = blocked; P11712; 1.4% of 96,000 active;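 active = activation factor of 2 or more for CYP2C9 at a 5 µM dose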;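 note: 0 = sulfaphenazole-blocked wells and 1 = vehicle-only wells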
# Target sequence (P11712 whole entry, looked up): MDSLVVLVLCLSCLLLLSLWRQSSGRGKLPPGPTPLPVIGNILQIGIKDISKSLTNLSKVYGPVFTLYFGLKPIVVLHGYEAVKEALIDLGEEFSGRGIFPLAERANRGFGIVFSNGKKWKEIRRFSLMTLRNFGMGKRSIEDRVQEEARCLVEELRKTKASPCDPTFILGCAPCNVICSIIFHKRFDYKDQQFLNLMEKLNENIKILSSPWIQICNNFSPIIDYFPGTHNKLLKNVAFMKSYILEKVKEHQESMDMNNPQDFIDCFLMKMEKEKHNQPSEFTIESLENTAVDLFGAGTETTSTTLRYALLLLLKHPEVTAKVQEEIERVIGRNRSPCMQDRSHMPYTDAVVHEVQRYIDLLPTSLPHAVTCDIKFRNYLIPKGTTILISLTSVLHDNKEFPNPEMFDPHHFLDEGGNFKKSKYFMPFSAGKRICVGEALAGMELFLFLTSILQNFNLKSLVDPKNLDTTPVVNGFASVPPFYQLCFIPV
# CYP2C19 inh: blocks human cytochrome P450 2C19; P33261; CYP2C19 Supersomes, luciferin-H EGE luminescence, 30 min; inhibition, % at 5 µM; 21% of 96,000 active; AID 778;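 active = CYP2C19 inhibition above a set limit at 5 µM in the primary screen, cut at about 50% in these data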;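 note: plate controls were negative control wells for no effect and 2.5 mM tranylcypromine positive control for full effect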
# CYP2C9 inhib: inhibitors of human CYP2C9. CYP2C9 Supersomes, luciferin-H conversion, luminescence. inhibition, % at 5 µM. 20% of 96,000 active;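 active = blocking of liver enzyme CYP2C9 beyond about 50% at 5 µM, limit read from the data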
# * hit, by the source's call; . = not tested or not shown. Only some compounds are listed: those with a hit (about 27% of all), similar ones and a draw of the others.
SMILES,CYP2C19 activ,EphB4 ephrin blk,CYP2C9 act,CYP2C19 inh,CYP2C9 inhib
Cc1ccc(-n2nc3c(N4CCN(c5ccccc5)CC4)nnc(C)c3c2C)cc1,.,7,.,.,.
O=c1oc(/C=C/c2ccccc2)nc2sc3c(c12)CCC3,1.1,-3,1,-7,2
CC1CCN(C(=O)C(Cc2ccccc2)n2cccc2)CC1 (stereo unspecified),0.1,.,0.8,93*,22
CCCOc1ccc(C2c3c(oc4ccccc4c3=O)C(=O)N2CCN(CC)CC)cc1OC (stereo unspecified),1.1,-1,1.1,-14,-13
O=C(C(Cc1ccccc1)n1cccc1)N1CCN(c2ncccn2)CC1 (stereo unspecified),0.6,0,0.3,43,69*
Cc1cccc(CCNS(=O)(=O)c2ccc3c(c2)n(C)c(=O)c(=O)n3C)c1,1,-1,0.6,-5,44
COc1cc(/C=C2/C(=N)N3C=CSC3=NC2=O)ccc1OCCCOc1cc(C)ccc1C,0.8,4,0.7,21,33
Cc1occc1-c1nnc(SCC(=O)NCCc2ccccc2)n1C(C)c1ccccc1 (stereo unspecified),0.7,.,0.2,26,84*
COc1ccc(C)cc1NC(=O)C1CCCCC1C(=O)O (stereo unspecified),1.1,.,1,-8,4
CCN(CC)c1ccc2c(c1)OC(N)=C(C#N)C2c1cccnc1 (stereo unspecified),0.2,-8,0.5,82*,45
CCOc1ccccc1N1CCN(S(=O)(=O)c2ccc(F)c(F)c2)CC1,0.5,-2,0.6,45,38
O=C(CSc1ncn(-c2ccccc2)n1)Nc1ccc2c(c1)OCO2,0.1,.,0.1,95*,90*
CCn1c(NC)cc(=O)n(C)c1=O,.,0,.,.,.
CCN(CC)c1ncnc2c1cnn2C,0.9,1,1,9,3
C/C=C/c1ccc(OCCSc2nc(C)cc(=O)[nH]2)c(OC)c1,0.8,.,0.5,16,53*
CNC(=S)N1N=C(c2ccc(C)cc2)CC1c1ccc(Br)cc1 (stereo unspecified),0.4,4,0.1,55*,92*
COCCNC(=O)C1c2cc(OC)c(OC)cc2C(=O)N(C)C1c1cccnc1 (stereo unspecified),1,-3,1.1,1,-9
CCC(C)[C@H](N)c1nnc(SCC(=O)Nc2cccc(Cl)c2)o1 (stereo partly specified),0,1,0.5,97*,50*
Cc1ccccc1NC(=O)CSc1nc(Nc2ccccc2)nc(N2CCOCC2)n1,0.5,-3,0.4,49,62*
O=C(Cc1cccs1)Nc1cccc(C(=O)Nc2ccco2)c1,0.5,-3,0.2,51*,78*
CN(c1ccccc1C(=O)Nc1ccc(S(=O)(=O)N2CCCC2)cc1)S(C)(=O)=O,0.9,-3,0.4,8,64*
CCOC(=O)c1c(-c2ccncc2)csc1N,0.5,-7,0.3,49,66*
Cc1ccc(NC(=O)c2ccccc2)cc1,0.8,2,0.9,19,12
Clc1ccc(CNC2CCCC2)c(Cl)c1,0.2,1,1.1,77*,-11
COC(=O)c1sccc1NC(=O)CSc1ccccc1NS(=O)(=O)c1ccccc1Cl,1,3,0.1,4,87*
SMILES,CYP2C19 activ,EphB4 ephrin blk,CYP2C9 act,CYP2C19 inh,CYP2C9 inhib
CC1C(C)C(O)(c2ccccc2)CCN1C (stereo unspecified),.,-5,.,.,.
CCCCOC(=O)Nc1cc(C)c(Cl)cc1OC,0.9,-2,0.8,8,23
O=C(NCc1ccncc1)c1c(F)c(F)c(F)c(F)c1F,0.8,-2,0.3,24,67*
N#Cc1c(-c2ccco2)cc(-c2ccccn2)nc1N,0.7,-2,0.6,31,37
Cc1ccc(-c2nn(-c3ccccc3)cc2CSC(=N)N)cc1,0.8,6,0.9,18,11
CCC(C)Oc1nc2ccccc2nc1NS(=O)(=O)c1ccccc1 (stereo unspecified),1.1,-10,1,-14,1
CN1CC(=O)N(CC(=O)NCc2ccc3c(c2)OCO3)C1=O,1.1,1,1,-6,0
CCC(C)(C)NC(=O)CN(Cc1cccs1)C(=O)C(=O)Nc1ccc2c(c1)OCCO2,0.5,-4,0.3,46,72*
CC12CCC(=O)N1c1c(sc3nc(N4CCOCC4)c4c(c13)CCCC4)C(=O)N2 (stereo unspecified),1,-4,0.3,3,68*
COC(=O)c1ccccc1NC(=O)N1c2ccccc2CC1C (stereo unspecified),0.9,-4,0.8,12,22
CCCC1=C(C(=O)OCC)C(c2ccccc2OCC)NC(=O)N1C (stereo unspecified),0.2,-3,0.2,81*,81*
CS(=O)(=O)N(CC(O)Cn1c2ccccc2c2ccccc21)c1ccccc1 (stereo unspecified),0,-5,0,96*,97*
CCc1ccc(OCC(=O)OC2CCS(=O)(=O)C2)cc1 (stereo unspecified),1,-7,1.1,1,-6
CCOC(=O)C1=C(c2ccccc2)NC(SCC(=O)Nc2ccccc2C)=C(C#N)C1c1ccco1 (stereo unspecified),0.4,9,0.2,57*,75*
Cc1cc(C)c(C)c(S(=O)(=O)NCc2ccco2)c1C,0.7,-1,1.9,28,-94
CC(C)COC(=O)C(C#N)c1nc2ccccc2nc1N1CCN(Cc2ccccc2)CC1 (stereo unspecified),0.9,2,0.8,7,23
COc1ccc(N2CCN(C(=O)CN(c3ccccc3)S(=O)(=O)c3ccc(OC)cc3)CC2)cc1,1.2,-5,0.9,-19,12
CN1CCN(C(=O)c2cc(Cl)ccc2Cl)CC1,1.1,2,1.4,-8,-37
O=C(CSc1nc2cc(Cl)ccc2o1)N1CCOCC1,0.6,-5,0.7,40,26
CCCN(CCC)S(=O)(=O)c1ccc(C(=O)Nc2ccc(OCC(=O)N3CCOCC3)cc2)cc1,0.8,-3,0.2,20,80*
CCCCOc1ccc(CSc2nncn2N)cc1,0.8,-2,0.9,20,11
Cc1ccc(SC(c2ccc(C)cc2)C(Cn2cncn2)C(=O)c2ccccc2)cc1 (stereo unspecified),0.8,2,0.6,18,37
Cc1cc2ncn(-c3ncnc4scc(-c5ccccc5)c34)c2cc1C,0.7,2,0.8,26,16
O=C(Nc1cc(C(F)(F)F)ccc1N1CCOCC1)c1ccc(F)cc1,0.2,0,0.9,77*,8
CC(NC(=O)c1ccccc1Cl)c1nnc(SCC(=O)Nc2ccc(C(=O)O)cc2)n1C (stereo unspecified),.,2,.,.,.
CCC(Sc1nc(-c2ccccc2)c(C#N)c(=O)[nH]1)C(=O)Nc1nnc(C)s1 (stereo unspecified),0.9,-12,0.3,11,67*
Cc1c(NC(=O)c2cc(-n3cnnc3)ccc2Cl)cccc1-c1nc2ccccc2s1,1,6,0.8,4,19
O=S(=O)(Nc1nc(CN2CCOCC2)nc2sc3c(c12)CCCC3)c1cc(F)ccc1F,1,5,0.4,0,63*
COc1ccc(N(CC(=O)Nc2cccc(C(F)(F)F)c2)S(C)(=O)=O)cc1,.,-5,.,.,.
CCCC(=O)Nc1nn(C)c2nc3cc(C)ccc3cc12,0.8,.,0.7,15,32
